Screening results: PubChem, The Scripps Research Institute Molecular Screening Center
Rows were chosen to be rich in hits. Some 2.9% of all compounds tested hit in one or more screens of this group.
ADAM10 inh = ADAM10 inhibition, QFRET primary screen; recombinant ADAM10, EDANS/DABCYL FRET peptide cleavage, 3 h; inhibition, % at 7 µM; 370,000 tested, 0.62% active; AID 720582;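 active means inhibition above a per-campaign cutoff equal to the mean of compounds falling between control-based bounds plus 3 SD, cut at about 20% in these data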;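 further: 0% = DMSO wells while the 100% control is not disclosed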
proKLK7 act = activates the human kallikrein-7 zymogen; 370,000 tested, 0.9% active; activation, % at 7 µM; purified proKLK7, EDANS-DABCYL substrate fluorescence; 100% is mature enzyme control, 0% vehicle; P49862;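 active means activation above the mean of all tested compounds plus 3 SD, computed per campaign excluding outliers beyond control limits, cut at about 13% in these data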
Target sequence (P49862 whole entry, looked up): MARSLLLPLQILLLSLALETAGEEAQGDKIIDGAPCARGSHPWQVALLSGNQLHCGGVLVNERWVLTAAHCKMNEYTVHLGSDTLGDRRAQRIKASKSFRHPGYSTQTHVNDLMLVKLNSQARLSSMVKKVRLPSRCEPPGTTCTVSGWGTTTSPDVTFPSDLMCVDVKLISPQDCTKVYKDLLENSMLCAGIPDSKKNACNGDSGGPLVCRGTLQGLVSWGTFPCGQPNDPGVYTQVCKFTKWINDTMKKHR
ADAM17 inh = inhibits human ADAM17 | AID 720648 | 370,000 tested, 0.83% active | recombinant ADAM17, EDANS/DABCYL FRET peptide cleavage | inhibition, % at 6.95 µM;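 active means inhibition above the mean of compounds lying between control limits plus 3 SD, set per campaign, cut at about 8.5% in these data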;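 further: 0% = DMSO-only wells as the low control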
PLCg1 inh = blocks human PLC-gamma1 enzyme activity | P19174 | purified PLC-gamma1, fluorogenic substrate, fluorescence | inhibition, % at 12.2 µM | 370,000 tested, 0.84% active | AID 720700; in the data active means inhibition above about 9.5%
PLC-beta3 inh = PLC-beta3 (human) inhibition, primary screen; Q01970; Purified PLC-beta3, fluorogenic substrate, fluorescence; inhibition, % at 12.2 µM; 370,000 tested, 0.18% active; AID 720704;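 further: 0% = median of compound wells on plate and 100% = full blocker control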
ADAM10 confirm = human ADAM10 inhibition, confirmation; shares compounds with ADAM10 inh; ADAM10 QFRET peptide cleavage, EDANS fluorescence; inhibition, % at 6.95 µM; 2,100 tested, 1% active; AID 743208;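 active means inhibition above about 20% chosen separately for each screening run, limit read from the data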;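 further: 0% = DMSO wells and 100% = marimastat wells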
ADAM17 counter = inhibits human ADAM17 in ADAM10 exosite counter-screen. shares compounds with ADAM10 inh. 2,100 tested, 0.5% active. AID 743214. inhibition, % at 6.95 µM. ADAM17 QFRET peptide cleavage, EDANS fluorescence;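 active means mean triplicate inhibition above the solvent-only control wells' mean plus 3 SD, cut at about 12% in these data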;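 further: 0% = DMSO wells and 100% = marimastat wells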
ADAM10 ctr = inhibits human ADAM10 in ADAM17 exosite counter-screen. shares compounds with ADAM17 inh. recombinant ADAM10, EDANS/DABCYL FRET peptide cleavage, 3 h. inhibition, % at 6.95 µM. 2,900 tested, 47% active. AID 743256;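 active means mean inhibition over the triplicate runs exceeds the activity threshold set in the earlier primary screen, cut at about 20% in these data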;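 further: 0% = DMSO wells and 100% = marimastat wells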
ADAM17 confirm = human ADAM17 inhibition, confirmation | inhibition, % at 6.95 µM | recombinant ADAM17, EDANS/DABCYL QFRET peptide cleavage | AID 743257 | 2,900 tested, 65% active | shares compounds with ADAM17 inh;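 active means mean inhibition across replicates above the hit cutoff set in the primary screen, cut at about 8.5% in these data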;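 further: 0% = DMSO wells and 100% = marimastat wells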
PLCgamma1 ctr = counter-screen for PLC-beta3 inhibitors: inhibitors of human PLC-gamma1. shares compounds with PLCg1 inh. AID 743258. purified PLC-gamma1, fluorogenic substrate, fluorescence. inhibition, % at 12.3 µM. 3,300 tested, 3.1% active; in the data active means inhibition above about 9.5%
PLCb3 confirm = human PLC-beta3 inhibition, confirmation | shares compounds with PLCg1 inh | purified PLC-beta3, fluorogenic substrate fluorescence | inhibition, % at 12.3 µM | 3,300 tested, 1% active | AID 743261
Numbers without * were called inactive; · = not tested or not shown. Unless noted, no stated cut-off is given here; in the data, active means inhibition above about 11%; inactive means the rest.

SMILES	ADAM10 inh	proKLK7 act	ADAM17 inh	PLCg1 inh	PLC-beta3 inh	ADAM10 confirm	ADAM17 counter	ADAM10 ctr	ADAM17 confirm	PLCgamma1 ctr	PLCb3 confirm
O=C(CSc1ccc(Br)c2cccc(Cl)c12)Nc1ccc(S(=O)(=O)Nc2nccs2)cc1	31.8*	0.2	15.8*	11.0*	-3.5	11.1	5.2	22.7*	13.8*	-6.1	-9.9
C[C@@H]1CCCCO[C@H](CN(C)S(=O)(=O)c2ccc(F)cc2)[C@@H](C)CN([C@H](C)CO)C(=O)c2cc(NC(=O)Nc3ccc(C(F)(F)F)cc3)ccc2O1	27.4*	0.2	8.7*	-2.2	-1.0	15.8	4.2	45.0*	23.5*	·	·
COc1ccc(-c2nc3c(-c4ccccc4)cnn3cc2C)cc1F	-5.5	-0.1	-6.1	-6.4	-12.1	·	·	·	·	·	·
Cn1c(=O)c2[nH]c(N=NN3CCCCC3)nc2n(C)c1=O	2.3	0.1	-1.4	2.8	5.6	·	·	·	·	·	·
CC(=O)NCCOc1nc(N(C)C)nc(N2CCOCC2)n1	-1.8	0.9	-2.7	3.5	1.5	·	·	·	·	·	·
CC(=O)Nc1ccc(SC[C@H](Cc2ccccc2)N2CC[C@@H](C(C)(C)C)CCC2=O)cc1	36.1*	0.0	12.2*	11.2*	3.2	5.1	1.2	21.6*	15.1*	3.1	3.5
CC(=O)c1cc(F)c(N2CCN(C(=O)C(C)(C)C)CC2)cc1C	3.0	-0.3	3.9	6.0	4.7	·	·	·	·	·	·
CCC1CO/C(=C(\C(Cl)=C(Cl)Cl)[N+](=O)[O-])N1 (stereo unspecified)	33.0*	0.0	12.9*	9.7*	8.3	15.6	5.5	30.4*	17.3*	1.7	8.7
COc1ccc(S(=O)(=O)CCC(=O)N2c3ccccc3CC2C)cc1 (stereo unspecified)	0.0	0.3	-0.1	-2.1	2.2	·	·	·	·	·	·
CC1CCN(CCCNC(=O)C2CCC(CNS(=O)(=O)c3cccc4nsnc34)CC2)CC1 (stereo unspecified)	9.3	-0.1	-7.4	4.8	-4.9	·	·	·	·	·	·
O=C(NCc1cccs1)c1cccnc1SCCS(=O)(=O)c1ccc(C(F)(F)F)cn1	-2.0	0.4	-1.6	1.2	-2.2	·	·	·	·	·	·
O=c1oc2ccccc2nc1/C=C(O)/C=C\c1ccccc1	-10.9	-1.7	-5.8	-27.8	-38.4	·	·	·	·	·	·
C=CCC[C@H](Cc1ccc(F)cc1)C(=O)OC[C@@H](Cc1c[nH]c2ccccc12)NC(=O)[C@@H](CC=C)CC(=O)N(CCO)Cc1ccccc1	41.3*	0.2	15.0*	-1.6	-2.1	11.8	3.0	48.5*	23.1*	·	·
COc1ccc([C@@H]2[C@@H]3C(=O)N(C(C)(C)C)C(=O)[C@@H]3[C@]3(Cc4ccccc4)C(=O)N(c4cccc(Cl)c4)C(=O)N23)cc1	36.7*	-0.3	9.8*	9.6*	-0.7	4.3	1.8	25.6*	14.6*	-2.3	2.2
CC[C@]12c3[nH]c4ccccc4c3CCN1C(=O)C(CC(=O)NCCCOC)C[C@@H]2C(=O)N1CCN(C(=O)C2CC2)CC1 (stereo partly specified)	8.8	0.4	3.0	4.7	2.4	·	·	·	·	·	·
C/C(CC(=O)NC1CCCCC1)=N\NC(=O)c1ccccc1C	-1.0	0.1	-2.0	-0.3	-2.3	·	·	·	·	·	·
O=C(CN1CCN(c2ccc(O)cc2)CC1)Nc1cc(S(=O)(=O)N2CCCC2)ccc1Cl	3.2	0.0	0.8	-1.0	-2.0	·	·	·	·	·	·
Cc1[nH]c2ccccc2c(=O)c1CNCc1ccccc1	-22.9	-0.6	-6.2	-10.8	-13.6	·	·	·	·	·	·
COc1cccc(/C=N/N2CCN(C)CC2)c1	-3.0	-0.1	-1.9	0.5	-1.6	·	·	·	·	·	·
COC(=O)C(NC(=O)c1ccccc1C)(Nc1ncc(S(=O)(=O)c2ccc([N+](=O)[O-])cc2)s1)C(F)(F)F (stereo unspecified)	32.6*	1.3	12.4*	12.1*	8.6	1.4	0.9	18.2	8.2	-0.5	-0.3
CCc1noc(C)c1C(=O)Nc1nc(-c2ccc(F)cc2)c(C)s1	5.0	0.0	-1.3	0.9	-5.9	·	·	·	·	·	·
O=C(Cn1cnc2cc([N+](=O)[O-])ccc2c1=O)Nc1ccccc1Cl	-5.8	-0.5	-3.4	-6.6	-13.8	·	·	·	·	·	·
COc1ccc(S(=O)(=O)Nc2ccc(C)cc2)cc1N(C)S(=O)(=O)c1ccc(Cl)cc1	32.2*	0.0	18.7*	10.8*	2.6	7.5	2.0	39.7*	20.9*	0.4	4.7
Cc1[nH]c2ccccc2c1C(=O)CSC(=S)N1CCCCC1	17.0	0.0	10.7*	15.4*	6.1	·	·	11.7	7.9	-2.4	1.8
CC(C)C[C@H](NC(=O)c1[nH]cnc1C(=O)N[C@H](C)c1ccccc1)C(=O)OCc1ccccc1	27.3*	0.5	12.9*	9.6*	6.3	5.6	2.8	46.0*	20.9*	-0.3	-0.2
SMILES	ADAM10 inh	proKLK7 act	ADAM17 inh	PLCg1 inh	PLC-beta3 inh	ADAM10 confirm	ADAM17 counter	ADAM10 ctr	ADAM17 confirm	PLCgamma1 ctr	PLCb3 confirm
CC1=NN(c2ccc(S(=O)(=O)O)cc2C)C(=O)C1	-2.8	0.3	-0.3	0.4	-2.5	·	·	·	·	·	·
O=C(/C=C/c1ccc(O)c(O)c1)c1ccc(S(=O)(=O)N2CCCCCC2)cc1	34.3*	-0.2	18.3*	10.9*	7.0	5.6	1.6	26.9*	16.7*	-1.1	-2.3
C/C(=N\Nc1ccc2nncn2n1)c1cccs1	0.8	0.2	-0.1	-0.2	-7.9	·	·	·	·	·	·
COc1ccc([C@H]2CC(=O)C=C(/C=C/c3ccccc3)C2)cc1OC	12.7	0.3	13.4*	10.7*	15.8*	·	·	-1.7	5.9	-3.1	-3.1
CCn1c(NCc2ccccc2NS(=O)(=O)c2ccc(C)cc2)nc2ccccc21	27.4*	-0.8	16.1*	8.9	12.3*	5.6	2.5	23.6*	14.9*	-0.1	0.2
Cc1cc(C)c(NC(=O)c2cn3c4c(c(N5CCN(C)CC5)c(F)cc4c2=O)OCC3C)c(C)c1 (stereo unspecified)	-335.3	1.7	-84.0	-113.5	-157.0	·	·	·	·	·	·
O=C(NNC(=O)c1cc(-c2ccccc2)nc2ccccc12)Nc1cccc(Cl)c1	24.9*	-0.8	10.2*	-1.5	-2.0	18.8	7.0	31.1*	21.0*	·	·
CCOc1ccc(NS(=O)(=O)c2cc(NC(=O)c3ccc(C)cc3)ccc2Cl)cc1	27.6*	0.6	12.7*	3.7	1.5	7.6	2.4	38.6*	22.0*	·	·
